Test results as given in the supplement of paper PMC3334620.
Over roughly 33,000 sequences, “E-score (-0.5 to 0.5)” has its median near -0.053; the highest 2% begin near 0.37. This is one part of a sample in which the highest values are shown more often than they occur.

Target: Hap1 (UniProt P0CE41)
Experiment: PBM E-score (8-mer binding enrichment) (E-score (-0.5 to 0.5)); higher = stronger / more preferred TF binding
Conditions: protein concentration: 200 nM; construct: GST-DNA-binding domain
Protocol: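 Universal 'all 10-mer' protein binding microarrays (Agilent AMADID 015681) probed with GST-tagged S. cerevisiae TFs (full-length or DBD) made by in vitro transcription/translation (PURExpress), about 100-200 nM. Bound TF was detected with fluorescent anti-GST. Each ungapped 8-mer (which stands for itself and its reverse complement) is scored by the PBM enrichment score (E-score), a modified Wilcoxon-Mann-Whitney statistic from -0.5 to +0.5, computed with the Universal PBM Analysis Suite. Scale: above 0.35 generally sequence-specific binding.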

Chain of UniProt P0CE41 (P0CE41 whole entry): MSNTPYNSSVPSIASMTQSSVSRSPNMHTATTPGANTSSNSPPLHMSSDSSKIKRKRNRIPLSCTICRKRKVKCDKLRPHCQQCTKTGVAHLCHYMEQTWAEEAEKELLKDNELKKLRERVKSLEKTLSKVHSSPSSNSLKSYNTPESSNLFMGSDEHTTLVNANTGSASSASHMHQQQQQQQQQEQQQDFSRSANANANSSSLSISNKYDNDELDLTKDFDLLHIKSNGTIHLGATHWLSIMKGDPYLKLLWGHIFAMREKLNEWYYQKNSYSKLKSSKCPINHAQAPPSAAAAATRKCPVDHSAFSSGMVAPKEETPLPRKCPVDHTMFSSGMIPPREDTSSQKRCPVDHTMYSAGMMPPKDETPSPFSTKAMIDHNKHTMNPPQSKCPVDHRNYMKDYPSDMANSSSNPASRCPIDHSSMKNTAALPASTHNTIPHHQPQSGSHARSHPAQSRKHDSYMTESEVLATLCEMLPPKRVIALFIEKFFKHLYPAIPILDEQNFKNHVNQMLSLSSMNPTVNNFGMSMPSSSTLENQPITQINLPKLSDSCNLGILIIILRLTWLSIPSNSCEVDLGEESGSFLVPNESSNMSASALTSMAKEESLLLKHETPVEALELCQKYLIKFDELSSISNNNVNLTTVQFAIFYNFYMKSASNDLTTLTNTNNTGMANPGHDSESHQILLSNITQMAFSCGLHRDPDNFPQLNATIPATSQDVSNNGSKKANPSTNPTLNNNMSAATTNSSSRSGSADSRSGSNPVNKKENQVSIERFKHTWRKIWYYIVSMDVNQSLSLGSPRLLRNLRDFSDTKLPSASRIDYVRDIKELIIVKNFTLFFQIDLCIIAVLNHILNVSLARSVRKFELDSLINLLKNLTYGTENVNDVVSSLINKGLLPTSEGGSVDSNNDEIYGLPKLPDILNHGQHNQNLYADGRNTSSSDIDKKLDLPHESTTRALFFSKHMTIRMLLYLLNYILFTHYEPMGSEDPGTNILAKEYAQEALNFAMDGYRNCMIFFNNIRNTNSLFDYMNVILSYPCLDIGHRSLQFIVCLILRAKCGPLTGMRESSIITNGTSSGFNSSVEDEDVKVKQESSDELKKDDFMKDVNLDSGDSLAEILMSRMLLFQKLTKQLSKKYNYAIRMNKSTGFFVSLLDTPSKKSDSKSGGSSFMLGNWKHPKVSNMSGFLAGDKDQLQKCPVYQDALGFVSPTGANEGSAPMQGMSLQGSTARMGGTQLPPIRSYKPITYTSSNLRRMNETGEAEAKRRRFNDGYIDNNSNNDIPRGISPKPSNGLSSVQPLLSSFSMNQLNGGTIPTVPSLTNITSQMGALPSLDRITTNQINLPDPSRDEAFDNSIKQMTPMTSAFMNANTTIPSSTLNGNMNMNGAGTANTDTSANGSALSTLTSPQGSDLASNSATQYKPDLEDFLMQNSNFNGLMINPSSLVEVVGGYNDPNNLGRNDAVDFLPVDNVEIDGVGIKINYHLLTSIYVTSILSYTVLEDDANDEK

Sequence | PBM E-score
CTCGCAAC | -0.237
GTATCGAA | -0.152
CCCTCAAG | -0.233
CAAATCCG | 0.344
AAGCTAGC | -0.0783
CGACCGAA | 0.378
AACCCCGG | 0.456
AGTTATCA | -0.0683
AGCCCGAG | 0.208
GCCCTTCA | -0.165
CACACCGG | 0.288
CCTATAGA | -0.198
AGCGGCGG | 0.291
GGAGTATA | 0.206
AACGGGTG | 0.29
CAGTCCAC | -0.272
CAGCCGAG | 0.238
AGAAATAA | 0.0188
TATCCGAA | 0.364
GCATATCA | 0.0762
AATGGTCA | -0.179
CACCGGCG | 0.378

Sequence | PBM E-score
CGCGCCGC | 0.228
AGATTACA | 0.0437
CGGAGCTC | 0.313
CTGCTGGA | -0.231
AACCGATG | 0.193
GACCGGAC | 0.41
CACGTCGG | 0.28
GACAGCAA | -0.221
ACGGACTA | 0.237
CGATATCG | 0.388
CGGTGTTC | 0.235
TCTGTGAA | -0.101
AACACAGA | -0.116
AAATTCTA | -0.166
CTTGCACA | -0.136
CCGAAAAA | 0.398
CTCACGGA | 0.221
CCGAGCGC | 0.384
ACGATATC | 0.0796
CCGGAGCG | 0.359
TAAAGCAA | -0.0198
GCAGGCTA | -0.169

Sequence | PBM E-score
AGGTCCGG | 0.396
ACCCCCGG | 0.368
CCTCGGGC | 0.31
ACTCCTGG | -0.171
ACTTCGGA | 0.403
GCTTTTAC | 0.14
GTGCTTTA | -0.0684
ATTTTTGA | -0.132
ATTCGTAC | 0.00708
CCGCGGAC | 0.383
AACAAGGG | -0.0715
ACAATCCC | 0.254
CCGCCGTC | 0.151
ATTTACCC | 0.0884
TGCGAGAA | -0.143
ACAGCACT | -0.0793
CGGTTATA | 0.371
CGGGTATA | 0.435
CCAATGCA | -0.186
CGGTTTTA | 0.433
CTACGGAG | 0.32
ACCGGGCG | 0.385

Sequence | PBM E-score
CGATCGGA | 0.354
CGGAGAAA | 0.413
CCACATCA | -0.064
CGACCAGA | 0.0439
TGGAAACA | -0.0875
GATGAGCA | -0.0729
CTCTCGGC | 0.318
AGCCGGGG | 0.268
CGTTGCAC | 0.065
AGCCCGAA | 0.3
TCTCCCAA | -0.0542
GCCTGGAC | -0.0392
GAGAGATC | -0.0834
AGCGCGGA | 0.223
CGAGCGGC | 0.238
ACTAGACC | 0.0797
CGCGTTGC | 0.159
CTCCGATA | 0.432
TCAAAAGA | -0.152
GCACCGGA | 0.353
